Where “and” joins values, the source holds several entries; their conditions need not be identical. Equal entries are not always repeated. Inconclusive results are not listed. Some compounds were tested as several samples or in several runs, with calls that do not always agree. Calls of active or inactive are those of the source. The calls were made as follows, unless noted: active = hit-call score of the fitted dose curve at least 0.9, where 1 is the maximum; inactive = score below 0.9.
Tests used:
DIO2 (gene 1734) = experiment: CCTE_GLTED_hDIO2: CCTE's human Deiodinase 2 (DIO2) Inhibition Assay, Great Lakes Toxicology and Ecology Division (GLTED) Lab (AID 2284050; active = hit-call score of the fitted dose curve at least 0.9, where 1 is the maximum)
Method in brief: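 Triplicate cell-free incubations (3 h) of human DIO2 with chemical preceded colorimetric Sandell-Kolthoff quantitation of liberated iodide; DMSO served as negative control for curve fitting.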

DIO3 (gene 1735) = experiment: CCTE_GLTED_hDIO3: CCTE's human Deiodinase 3 (DIO3) Inhibition Assay, Great Lakes Toxicology and Ecology Division (GLTED) Lab (AID 2284055; active = hit-call score of the fitted dose curve at least 0.9, where 1 is the maximum;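 as to AC50: potency is for inhibition seen as loss of released iodide signal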)
Method in brief: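 Steps: incubate adenovirus-produced hDIO3 with chemical for 3 hours; detect freed iodide via cerium-arsenic Sandell-Kolthoff colorimetry; compare with DMSO baseline.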

[1] = CCTE_Shafer_MEA_acute_LDH: CCTE's Lactate Dehydrogenase Assay for Cytotoxicity in the Neural Acute Assay, Shafer Lab (AID 2284086; active = hit-call score of the fitted dose curve at least 0.9, where 1 is the maximum;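 also: active means LDH release rises above DMSO vehicle level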)
Method in brief: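 Cytotoxicity readout: spectrophotometric LDH activity in supernatant of rat primary cortical neurons, post-plating day 13 or 15, sampled after 40 min compound exposure; signal gain relative to DMSO baseline.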

[2] = CCTE_Shafer_MEA_dev_burst_rate: CCTE's Neural Network Formation Assay for Burst Rate, Shafer Lab (AID 2284042);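 as to AC50: potency for loss of burst rate below DMSO control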
Method in brief: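 Cells plated, treated day 0; recorded DIV 5, 7, 9, 12; fed and re-treated DIV 5, 9. Endpoint: bursts per recording time, active-electrode well mean, trapezoidal AUC, fitted in decreasing direction against DMSO baseline.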

[3] = CCTE_Shafer_MEA_dev_bursting_electrodes_number: CCTE's Neural Network Formation Assay for Number of Bursting Electrodes, Shafer Lab (AID 2284043; active = hit-call score of the fitted dose curve at least 0.9, where 1 is the maximum;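 as to AC50: potency is for loss of bursting electrodes relative to DMSO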)
Method in brief: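 Counted: electrodes with burst rate ≥1 per 2 min in each well. Cells: primary rat cortex, 1.5 x 10^5/well, on 16-electrode MEA wells. Exposure: DIV 0–12, compound renewed DIV 5 and 9. Recording days 5, 7, 9, 12; AUC vs DMSO baseline.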

[4] = CCTE_Shafer_MEA_dev_burst_duration_mean: CCTE's Neural Network Formation Assay for Mean Burst Duration, Shafer Lab (AID 2284045);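 as to AC50: curve fitted for loss meaning shorter burst duration than DMSO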
Method in brief: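 Network-formation assay in primary rat cortical neurons; treatment spans twelve days of development. Mean burst duration per well is integrated by trapezoidal AUC and fitted in the loss-of-signal direction against DMSO baseline.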

[5] = CCTE_Shafer_MEA_dev_interburst_interval_mean: CCTE's Neural Network Formation Assay for Mean Interburst Interval, Shafer Lab (AID 2284046);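 also: well-mean interburst interval of bursting electrodes as AUC over four recording days; curve fitted for decrease in interburst interval relative to DMSO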
Method in brief: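 Developing rat cortical networks on 48-well MEAs receive compound from the day of plating. Burst intervals from each active electrode are averaged per well, and AUC over the recording days is fitted in the negative direction against DMSO.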

[6] = CCTE_Shafer_MEA_dev_network_spike_number: CCTE's Neural Network Formation Assay for Number of Network Spikes, Shafer Lab (AID 2284048);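 also: synchronized bursts across electrodes counted on days 5 7 9 12 and integrated as AUC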;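 as to AC50: fit as a loss of signal meaning fewer network spikes than DMSO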
Method in brief: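 Extracellular recordings from 16-electrode wells track network formation in rat cortical cultures under continuous treatment from plating. The endpoint is network spike number, expressed as AUC across DIV 5–12 relative to DMSO vehicle.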

[7] = CCTE_Shafer_MEA_dev_network_spike_peak: CCTE's Neural Network Formation Assay for Mean Number of Electrodes in Network Spike, Shafer Lab (AID 2284049);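 as to AC50: fitted for loss of signal meaning fewer electrodes in network spikes than DMSO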
Method in brief: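 Continuous 12-day exposure of rat cortical cultures, starting at plating, on MEA plates. Endpoint: electrodes participating in network-spike peaks, AUC across DIV 5–12, DMSO as negative control.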

[8] = CCTE_Shafer_MEA_dev_spike_duration_mean: CCTE's Neural Network Formation Assay for Mean Spike Duration, Shafer Lab (AID 2284051);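 also: mean network spike duration pooled as area under curve over DIV 5 to 12 recordings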;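 as to AC50: potency for a decrease in mean network spike duration versus DMSO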
Method in brief: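 Readout is the average length of network spikes, clustered firing across electrodes, summed over DIV 5, 7, 9 and 12 as area under the curve. Neurons from rat cortex developed networks on MEA plates under continuous 12-day exposure.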

[9] = CCTE_Shafer_MEA_dev_network_spike_duration_std: CCTE's Neural Network Formation Assay for Standard Deviation of Network Spike Duration, Shafer Lab (AID 2284052);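 also: area under curve of spike duration SD across recording days 5 to 12; hits are decreases in network spike duration SD versus DMSO vehicle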
Method in brief: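 Read-out is the trapezoidal area-under-the-curve across recordings made on days 5, 7, 9 and 12, fitted in the negative direction against DMSO baseline. Neurons were primary rat cortical cells treated from day 0, with treatment renewed at each feed.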

[10] = CCTE_Shafer_MEA_dev_per_network_spike_spike_number_mean: CCTE's Neural Network Formation Assay for Mean Number of Spikes in a Network Spike, Shafer Lab (AID 2284053)
Method in brief: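 Continuous twelve-day exposure of developing rat cortical networks grown over 16 microelectrodes per well; spontaneous firing is captured at four time points, and the per-network-spike spike number is integrated over development by trapezoidal AUC.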

[11] = CCTE_Shafer_MEA_dev_per_network_spike_spike_percent: CCTE's Neural Network Formation Assay for Percent of Spikes in a Network Spike, Shafer Lab (AID 2284054)
Method in brief: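 Developing networks of rat cortical neurons are dosed at day 0 and recorded extracellularly four times up to day 12. The endpoint is the area under the curve of percent spikes in network spikes, fitted in the negative direction relative to DMSO.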

[12] = CCTE_Shafer_MEA_dev_LDH: CCTE's Lactate Dehydrogenase Assay for Cytotoxicity in the Neural Network Formation Assay, Shafer Lab (AID 2284068; active = hit-call score of the fitted dose curve at least 0.9, where 1 is the maximum;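 also: exposure for twelve days from plating with re-dosing on DIV 5 and 9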)
Method in brief: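 Cytotoxicity companion to network-formation recordings: rat cortical neurons received compound over 12 days of development, re-dosed at DIV 5 and 9 feeds. Viability was inferred from LDH enzyme activity relative to DMSO.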

[13] = CCTE_Shafer_MEA_dev_correlation_coefficient_mean: CCTE's Neural Network Formation Assay for Mean Correlation Coefficient, Shafer Lab (AID 2284093);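 as to AC50: well mean pairwise spike train correlation integrated as AUC over recording days 5 to 12; potency fitted for loss of correlation relative to DMSO vehicle wells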
Method in brief: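 Read-out: well-mean correlation coefficient of spike trains between electrode pairs, collapsed over four recording days as trapezoidal area-under-the-curve. Developing rat cortical neuron networks grown on MEAs received test chemical continuously from plating.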

[14] = CCTE_Shafer_MEA_dev_AB: CCTE's Alamar Blue Assay for Cytotoxicity in the Neural Network Formation Assay, Shafer Lab (AID 2284083; active = hit-call score of the fitted dose curve at least 0.9, where 1 is the maximum;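 also: resazurin reduction fluorescence as viability of cultured neurons; twelve days of exposure from plating with re-dosing on DIV 5 and 9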)
Method in brief: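 Fluorescent resazurin reduction serves as the viability read-out, with DMSO as negative control and baseline. Cells were primary rat cortical neurons grown on MEA plates and dosed from day 0 to day 12, treatment renewed on DIV 5 and 9.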

[15] = UKN2_HCS_IMR90_neural_migration: University of Konstanz (UKN) Leist Lab Neural Crest Cell Migration Assay in human induced IMR90 Pluripotent Stem Cells (UKN2) (AID 2284204); conditions: actives raise or lower the signal
Method in brief: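 Using a 96-well stopper format with PLO/laminin/fibronectin coating, neural crest cells from iPSC migrate in cytokine-supplemented N2-S medium; after 24 h, chemicals are applied for a further 24 h, then cells are imaged after dye staining.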

[16] = UKN5_HCS_SBAD2_cell_viability: Viability Assessment in the University of Konstanz (UKN) Leist Lab Neurite Outgrowth Assay in human iPSC-derived immature Dorsal Root Ganglia Neurons (UKN5) (AID 2284056)
Method in brief: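 iPSC-derived immature peripheral neurons (SBAD2) seeded on Matrigel with CHIR99021, SU5402 and DAPT, dosed 1 h later for 24 h. Viability from Hoechst H-33342 and calcein-AM live staining, high-content imaging; bidirectional fit versus DMSO.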

[17] = UKN5_HCS_SBAD2_neurite_outgrowth: University of Konstanz (UKN) Leist Lab Neurite Outgrowth Assay in human iPSC-derived immature Dorsal Root Ganglia Neurons (UKN5) (AID 2284070); conditions: actives raise or lower the signal
Method in brief: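 Neurite outgrowth is quantified as calcein-AM-labelled neurite area in human iPSC-derived peripheral neurons treated for 24 h, starting 1 h after plating in medium with CHIR99021 (1.5 uM), SU5402 (5 uM) and DAPT (5 uM).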

[18] = UKN4_HCS_LUHMES_neurite_outgrowth: University of Konstanz (UKN) Leist Lab Neurite Outgrowth Assay in human LUHMES cells (UKN4) (AID 2284206); conditions: actives raise or lower the signal
Method in brief: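 Neurite area in dopaminergic-model LUHMES neurons is measured by high-content imaging of calcein-AM after 24 h treatment starting shortly after day-2 replating; Hoechst staining tracks viability.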

Measured: AC50

CCCCCCCCc1ccc(O)cc1
inactive: [1]
active: DIO2 (gene 1734) 151 µM | DIO3 (gene 1735) 19.9 µM

O=C(O)C(F)(F)C(F)(F)C(F)(F)C(F)(F)C(F)(F)C(F)(F)C(F)(F)C(F)(F)C(F)(F)C(F)(F)F
active: DIO2 (gene 1734) 50 µM and 53.2 µM | DIO3 (gene 1735) 19.9 µM and 25.1 µM
not listed: [14] | [15] | [16] | [17] | [18]
inactive: all other assays above

COP(=O)(OC)O/C(=C\Cl)c1cc(Cl)c(Cl)cc1Cl
inactive: [2] | [4] | [5] | [6] | [8] | [9] | [10] | [11] | [14] | [13] | [15]
active: [3] 79.3 µM and 51.5 µM | [7] 86.9 µM and 12.5 µM | [8] 84.2 µM | [12] 50 µM and 51.5 µM | [14] 50 µM

Cl/C=C\C[N+]12CN3CN(CN(C3)C1)C2
active: DIO3 (gene 1735) 100 µM
inactive: DIO2 (gene 1734)

C=C(C)C(=O)[O][Sn]([CH2]CCC)([CH2]CCC)[CH2]CCC
inactive: [1]
active: [2] 0.0225 µM | [3] 0.0199 µM | [4] 0.0266 µM | [5] 0.0482 µM | [6] 0.0218 µM | [7] 0.0394 µM | [8] 0.0312 µM | [9] 0.013 µM | [10] 0.0301 µM | [11] 1.98 µM | [16] 0.246 µM | [12] 1.98 µM | [17] 0.127 µM | [14] 0.0915 µM | [13] 0.0288 µM | [15] 0.168 µM | [18] 0.0977 µM

CC(C)(C)c1cc(O)ccc1O
inactive: [2] | [4] | [5] | [6] | [9] | [1]
active: [3] 6.04 µM | [7] 10 µM | [8] 9.62 µM | [10] 5.63 µM | [11] 5.23 µM | [12] 15 µM | [14] 15.2 µM | [13] 6.2 µM

C[C@]12CCC(=O)C[C@@H]1CC[C@@H]1[C@@H]2CC[C@]2(C)[C@@H](O)CC[C@@H]12
inactive: [1]

O=C1C(Cl)=C(Cl)C(=O)c2ccccc21
active: DIO2 (gene 1734) 26.8 µM | DIO3 (gene 1735) 11.3 µM

CCC(=O)C(CC(C)N(C)C)(c1ccccc1)c1ccccc1 (stereo not drawn)
inactive: [4] | [6] | [9] | [14]
active: [2] 4.16 µM | [3] 4.45 µM | [5] 4.24 µM | [7] 4.26 µM | [8] 3.49 µM | [10] 3.36 µM | [11] 7.25 µM | [12] 7.25 µM | [13] 7.25 µM

COC(=O)Cc1ccccc1
inactive: [1]

CC12CC1(C)C(=O)N(c1cc(Cl)cc(Cl)c1)C2=O (stereo not drawn)
inactive: DIO2 (gene 1734) | DIO3 (gene 1735)

CC(C)(OO)c1ccccc1
inactive: [1]

CC(=O)OC(c1ccccc1)C(Cl)(Cl)Cl (stereo not drawn)
inactive: [1]

O=C1C2(Cl)C3(Cl)C4(Cl)C(Cl)(Cl)C5(Cl)C3(Cl)C1(Cl)C5(Cl)C24Cl (stereo not drawn)
active: [2] 3.99 µM | [3] 3.55 µM | [5] 3.75 µM | [6] 3.18 µM | [7] 5.38 µM | DIO2 (gene 1734) 28.3 µM | [8] 5.43 µM | [9] 0.028 µM | [10] 0.341 µM | DIO3 (gene 1735) 4.51 µM | [12] 8.19 µM | [17] 14.6 µM | [14] 8.77 µM | [13] 1.15 µM | [15] 2.17 µM | [18] 3.44 µM
inactive: [4] | [16] | [1]

— PubChem BioAssay (EPA / NIEHS)
